According to PubChem BioAssay AID1159606 (Sanford-Burnham Center for Chemical Genomics, 2016):
“And” between values parts separate entries of the source, which are not always exact repeats. Equal entries are not always repeated. About 7,300 (2%) of roughly 360,000 compounds were called active. Rule as the data show it: active = inhibition above about 50%; inactive = the rest. This excerpt belongs to a sample that is enriched for actives.

Experiment: inhibitors of TWEAK-Fn14 signaling, primary screen, luciferase reporter cells, uHTS (AID 1159606)
Conditions: TWEAK-stimulated Fn14 reporter cells, luciferase luminescence, 8 h; at 10 µM; stronger effect = higher value

Structure (SMILES)	inhibition
Cc1nnsc1C(=O)NCc1c(F)cccc1Cl	21.4% (inactive)
O=C(NCc1ccccn1)[C@@H]1CCCN1C(=O)[C@@H]1CCCN1C(=O)c1ccccc1	7.41% (inactive)
COc1ccc(C(=O)OCC(=O)c2ccc(Cl)s2)c(OC)c1OC	-38.7% (inactive)
C/C(=N\NC(=O)c1ccc(C)cc1)C1C(=O)c2ccccc2C1=O	-2.62% (inactive)
N#Cc1ccc(C(=O)Nc2nc(-c3cccs3)c(C(=O)C(F)(F)F)s2)cc1	58.4% (active)
Cc1cccc(C)c1NC(=O)CNC(=O)c1ccc(N2CCOCC2)c([N+](=O)[O-])c1	8.19% (inactive)
COc1ccc(C(c2nnnn2C2CCCC2)N2CCN(C/C=C/c3ccccc3)CC2)cc1 (stereo not given)	-2.02% (inactive)
CC(C)CCOc1ccc(C(=O)C[N+]2(C)CCOCC2)cc1	-7.15% (inactive)
COc1cccc2cc(C(=O)N(C)C)c(=O)oc12	0.46% (inactive)
COc1cc(C(=O)N2CCN(C)CC2)cc(OC)c1OC	6.59% (inactive)
CC(C)CNC(=O)C1(C)CCCN1C(=O)CSc1ccccc1 (stereo not given)	24.6% (inactive)
Cc1nc(SC(C)C)[nH]c(=O)c1Cc1ccccc1	3.45% (inactive)
O=C(Nc1ccccc1)N1CCN(C2c3ccccc3-c3ccccc32)CC1	-2.27% (inactive)
Cc1ccc(CNC(=O)CCCNC(=O)c2ccc(Cl)cc2)n1C	-27.7% (inactive)
O=C(CN1CCN(C2CCS(=O)(=O)C2)CC1)N1N=C(c2ccc(Cl)cc2)CC1c1ccco1 (stereo not given)	73.8% (active)
O=C(NCC(c1ccco1)N1CCc2ccccc2C1)c1ccccc1Cl (stereo not given)	-3.94% (inactive)
COc1ccc(CCNC(=O)C2CCCN(Cc3nc(-c4cccc(Cl)c4)oc3C)C2)cc1OC (stereo not given)	25.8% (inactive)
COc1ccc(Nc2cc(=O)oc3ccccc23)cc1	12.8% (inactive)
O=C(CN1C(=O)NC(Cc2c[nH]c3ccccc23)C1=O)Nc1ccccc1C(F)(F)F (stereo not given)	29.8% (inactive)
Cc1nc(N2CCOCC2)c2c(C)c(C(=O)Nc3ccc(C(F)(F)F)cc3)sc2n1	-3.25% (inactive)
COC(=O)c1sc(NC(=O)c2ccc(OC)cc2OC)nc1C	69% (active)
Cc1cc(C)c(C)c(S(=O)(=O)N[C@@H](C)C(=O)OC(C)C(=O)NC(N)=O)c1C (stereo not given in full)	53.7% (active)
CO/N=C(\C(=O)N[C@@H]1C(=O)N2C(C(=O)O)=C(COC(C)=O)CS[C@H]12)c1csc(N)n1 (stereo in doubt)	15% (inactive) and 5.82% (inactive) and -5.11% (inactive)
COC(=O)CSc1ncnc2c1cnn2-c1ccc(C)cc1C	-11.2% (inactive)
CC1(C(=O)NS(=O)(=O)c2cccc(F)c2)CCN1C(=O)c1cccc2ccccc12 (stereo not given)	-20.6% (inactive)
Fc1ccc(-c2ccc(CNCc3ccccn3)o2)cc1Cl	-29.9% (inactive)
CCOC(=O)[C@]12CCCC=C1N(Cc1cccc3ccccc13)C(=O)[C@H](CC(=O)NCC13CC4CC(CC(C4)C1)C3)C2	25.4% (inactive)
CCc1ccc(-n2c(SCc3cc(=O)n4cc(Br)ccc4n3)nc3[nH]ncc3c2=O)cc1	2.35% (inactive)

Structure (SMILES)	inhibition
CCOC(=O)C(=Cc1ccccc1OC)C(=O)OCC	81.9% (active)
COc1cccc(CN2C(=O)CCC2(C)C(=O)NC2CCCCCC2)c1 (stereo not given)	9.99% (inactive)
CN1CCN(C(=O)c2ccc(NC(=O)c3ccc(Br)o3)cc2)CC1	2.47% (inactive)
Cc1ccc2nc(-c3ccc(Br)cc3)cn2c1	98.8% (active)
Nc1cccc(OCCCCCOc2cccc(N)c2)c1	-9.63% (inactive)
CCOc1ccc(CCN2C(=O)C(=O)N([C@@H](Cc3ccc(O)cc3)CN3CCC[C@H]3CN3C(=O)C(=O)NC[C@@H]3CC(C)C)C[C@@H]2Cc2ccccc2)cc1	20.7% (inactive)
CC(=O)c1cccc(-c2cnc3c(NC=O)cc(-c4cccc(C(=O)N(C)C)c4)cn23)c1	6.56% (inactive)
CCOC(=O)c1cccc(NC(=O)CN(c2ccc(C)cc2)S(=O)(=O)c2c(C)noc2C)c1	57.7% (active)
O=C(Nc1cccc(F)c1)[C@@H]1CCCN1	-1.09% (inactive)
Cc1cc(C(=O)COC(=O)C2CC2)c(C)n1-c1ccc(F)cc1	95.2% (active)
CCCC(NC(=O)c1ccco1)c1nc2ccccc2[nH]1 (stereo not given)	19.6% (inactive)
COc1ccc2c(c1OC)C(=O)OC2Nc1nc(-c2ccccc2)cs1 (stereo not given)	66.1% (active)
CCOC(=O)CCc1c(C)c2ccc(OCc3nn[nH]n3)c(C)c2oc1=O	11.4% (inactive)
CCOC(=O)CSc1nnc(NC(=O)c2cccc(S(=O)(=O)N3CCCCC3)c2)s1	41.9% (inactive)
Cc1ccc2c(c1)NC(=O)[C@@]1(C)[C@@H](c3ccccc3)[C@H]3COc4ccc(Cl)cc4[C@@H]3N1C2=O	15.4% (inactive)
CN(C)S(=O)(=O)c1ccc(Oc2ccc(S(=O)(=O)N(C)C)cc2)cc1	6.23% (inactive)
Cc1nc2cc(NCc3cccs3)ccc2n1C	-6.1% (inactive)
CC(Nc1ccc([N+](=O)[O-])cc1[N+](=O)[O-])c1ccccc1 (stereo not given)	-18.4% (inactive)
C=CCn1nc(C(=O)OCC)cc1-c1sc(NC(=O)c2ccccc2)nc1C	32.2% (inactive)
Cc1cc(C(=O)COC(=O)CCCN2C(=O)c3ccccc3C2=O)c(C)n1C	5.35% (inactive)
Cc1ccc(S(=O)(=O)CCC(=O)OCC(=O)N(C)Cc2ccccc2)cc1	4.76% (inactive)
COc1cncc(-c2cnc3sc(NCCc4ccccn4)nn23)c1	64.8% (active)
Cn1c(N2CCOCC2)c(C=O)c2ccccc21	-2.19% (inactive)
COc1ccc(OC)c(CN2C(=O)CCC2(C)c2nnnn2Cc2ccccc2)c1 (stereo not given)	-0.14% (inactive)
Cc1cccc(CS(=O)(=O)c2ncc(Cl)c(C(=O)Nc3ccc(F)cc3)n2)c1	77% (active)
CC(=O)c1c(C)[nH]c(C(=O)COC(=O)c2cccc(S(=O)(=O)N(C)c3ccccc3)c2)c1C	101% (active)
COc1ccc(OC)c(C(=O)c2coc3ccc(O)c(CN4CCOCC4)c23)c1	28.4% (inactive)
